Data published in PubChem BioAssay (EPA / NIEHS).
“And” between values parts separate entries of the source, which are not always exact repeats. Identical values can stand only once. More than one record can exist for a structure, and the calls need not agree. The source made the active and inactive calls. The calls were made as follows: active = hit-call score of the fitted dose curve at least 0.9, where 1 is the maximum; inactive = score below 0.9.

How the values were obtained:
[1] = read-out: Intercellular Adhesion Molecule 1 (ICAM1), ICAM1 (gene 3383); test: BSK_BF4T_ICAM1: BioMAP Diversity Plus: BF4T Assay for Intercellular Adhesion Molecule 1 (ICAM1) Biomarker Activity (AID 2284260); conditions: primary human bronchial epithelial cells with fibroblasts
How it was run: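 ICAM-1 levels measured by ELISA after 24 h chemical treatment of bronchial epithelial cell/dermal fibroblast co-cultures, read against DMSO baseline. Overt cytotoxicity checked in parallel cultures by sulforhodamine B staining.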

[2] = read-out: CD90, THY1 (gene 7070); test: BSK_BF4T_CD90: BioMAP Diversity Plus: BF4T Assay for CD90 Biomarker Activity (AID 2284262); conditions: primary human bronchial epithelial cells with fibroblasts
How it was run: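 CD90 levels by ELISA after 24 h treatment of human bronchial epithelial cell/dermal fibroblast cultures, analysed versus DMSO. Overt cytotoxicity checked in parallel cultures by sulforhodamine B staining.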

[3] = read-out: Interleukin-8 (IL8), CXCL8 (gene 3576); test: BSK_BF4T_IL8: BioMAP Diversity Plus: BF4T Assay for Interleukin-8 (IL8) Biomarker Activity (AID 2284263); conditions: primary human bronchial epithelial cells with fibroblasts
How it was run: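 Human bronchial epithelial cells with dermal fibroblasts co-culture; IL-8 measured by ELISA 24 hours after dosing, fitted vs DMSO. Cytotoxicity tracked in parallel cultures by SRB total-protein staining.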

[4] = read-out: Interleukin-1 alpha (IL1a), IL1A (gene 3552); test: BSK_BF4T_IL1a: BioMAP Diversity Plus: BF4T Assay for Interleukin-1 alpha (IL1a) Biomarker Activity (AID 2284264); conditions: primary human bronchial epithelial cells with fibroblasts
How it was run: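 ELISA read-out of IL-1α from bronchial epithelial cell/dermal fibroblast co-cultures 24 h after compound addition. Increases scored against DMSO negative control. Cytotoxicity monitored by sulforhodamine B staining of parallel cultures.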

[5] = read-out: Decorin, DCN (gene 1634); test: BSK_MyoF_Decorin: BioMAP Diversity Plus: MyoF Assay for Decorin Biomarker Activity (AID 2284265); conditions: primary human lung fibroblasts
How it was run: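 Decorin protein was quantified by ELISA 24 h after chemical addition to primary human lung fibroblasts and analysed as increase over DMSO. Cytotoxicity was tracked in parallel cultures by SRB total-protein staining read at 560 nm.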

[6] = BSK_MyoF_SRB: Viability Assessment in the BioMAP Diversity Plus: MyoF Assay (AID 2284267); conditions: primary human lung fibroblasts;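 also: total protein by SRB absorbance in parallel cultures as cytotoxicity measure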
How it was run: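 Cytotoxicity read-out: after 10% TCA fixation, parallel human lung fibroblast cultures were stained with 0.1% SRB at 24 h post-dosing and read at 560 nm; DMSO served as baseline.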

[7] = read-out: Matrix Metallopeptidase 1 (MMP1), MMP1 (gene 4312); test: BSK_MyoF_MMP1: BioMAP Diversity Plus: MyoF Assay for Matrix Metallopeptidase 1 (MMP1) Biomarker Activity (AID 2284268); conditions: primary human lung fibroblasts
How it was run: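 Human lung fibroblasts (MyoF system) exposed to chemical for 24 h in 96-well format; MMP1 biomarker quantified by ELISA, with activity fitted in the positive direction relative to DMSO baseline.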

[8] = read-out: KRT18 (gene 3875); test: BSK_BF4T_Keratin818: BioMAP Diversity Plus: BF4T Assay for Keratin 818 Biomarker Activity (AID 2284266); conditions: primary human bronchial epithelial cells with fibroblasts
How it was run: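 Keratin 8/18 levels quantified by ELISA after 24 h chemical treatment of bronchial epithelial cell/dermal fibroblast co-cultures, fitted in positive direction relative to DMSO. Parallel SRB staining tracks overt cytotoxicity.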

[9] = read-out: Monocyte Chemoattractant Protein-1 (MCP1), CCL2 (gene 6347); test: BSK_BF4T_MCP1: BioMAP Diversity Plus: BF4T Assay for Monocyte Chemoattractant Protein-1 (MCP1) Biomarker Activity (AID 2284259); conditions: primary human bronchial epithelial cells with fibroblasts
How it was run: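 MCP-1 ELISA readout taken 24 h after dosing in the BF4T system (bronchial epithelial cells plus dermal fibroblasts). Parallel SRB total-protein staining flagged cytotoxicity; DMSO served as baseline, positive fitting direction.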

[10] = read-out: Interleukin-8 (IL8), CXCL8 (gene 3576); test: BSK_MyoF_IL8: BioMAP Diversity Plus: MyoF Assay for Interleukin-8 (IL8) Biomarker Activity (AID 2284261); conditions: primary human lung fibroblasts
How it was run: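 IL-8 quantified by ELISA after 24 h compound exposure of primary human lung fibroblasts. SRB staining of parallel cultures flagged cytotoxicity; DMSO served as baseline.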

Measured: AC50

OCCCC(F)(F)C(F)(F)C(F)(F)C(F)(F)C(F)(F)C(F)(F)C(F)(F)C(F)(F)F
inactive: [7]
active: [1] 23.2 µM and 34.2 µM | [2] 20.6 µM and 19.2 µM | [3] 47.9 µM and 24.3 µM | [4] 46.4 µM and 45.7 µM | [5] 16.4 µM and 14.4 µM | [6] 12.9 µM and 12.4 µM | [7] 16.3 µM

FC(F)(F)C(F)(F)C(F)(F)C(F)(F)C(F)(F)C(F)(F)CC[Si](Cl)(Cl)Cl
not listed: [2] | [9] | [10]
inactive: all other assays above

OCC(O)CC(F)(F)C(F)(F)C(F)(F)C(F)(F)F (stereo unspecified)
active: [3] 220 nM
inactive: [1] | [3] | [4] | [5] | [6] | [7]

OCC(F)(F)C(F)(F)C(F)(F)C(F)(F)C(F)(F)C(F)(F)C(F)(F)C(F)(F)CO
active: [9] 16.7 µM and 9.07 µM | [1] 16.4 µM and 12.2 µM | [6] 47.2 µM | [7] 49.5 µM
inactive: [3] | [4] | [5] | [6] | [7]

CNS(=O)(=O)C(F)(F)C(F)(F)C(F)(F)C(F)(F)C(F)(F)C(F)(F)C(F)(F)C(F)(F)F
active: [10] 9.75 µM | [3] 46300 nM
inactive: [1] | [10] | [3] | [4] | [5] | [6] | [7]

OCC(F)(F)C(F)(F)C(F)(F)C(F)(F)C(F)(F)C(F)(F)CO
not listed: [2] | [8]
inactive: all other assays above

Nc1cc([N+](=O)[O-])cc(Cl)c1O
inactive: [5] | [6] | [7]

FC(F)(F)C(F)(F)C(F)(F)CC1CO1 (stereo unspecified)
inactive: [1] | [3] | [4] | [5] | [6] | [7]

NCC(F)(F)C(F)(F)C(F)(F)C(F)(F)C(F)(F)C(F)(F)F
inactive: [1] | [3] | [4] | [5] | [6] | [7]

O=C=NCc1cccc(CN=C=O)c1
inactive: [10] | [5] | [6] | [7]

C[C@]12CC[C@H]3C(=CCc4cc(O)ccc43)[C@@H]1CCC2=O
inactive: [5] | [6] | [7]

FC(F)(F)C(F)(F)C(F)(F)C(F)(F)C(F)(F)C(F)(F)C(F)(F)CCI
inactive: [1] | [3] | [4] | [5] | [6] | [7]

O=C(O)CCC(F)(F)C(F)(F)C(F)(F)F
inactive: [1] | [3] | [4] | [5] | [6] | [7]

O=C1C=CC(=O)N1c1ccc(Cc2ccc(N3C(=O)C=CC3=O)cc2)cc1
inactive: [10] | [5]
active: [6] 3.58 µM | [7] 11.7 µM

O=C1c2c(O)ccc(Nc3ccc(CCO)cc3)c2C(=O)c2c([N+](=O)[O-])ccc(O)c21
active: [10] 1.65 µM | [5] 9.73 µM | [6] 11 µM | [7] 11 µM

O=C(Cl)C(F)(F)C(F)(F)C(F)(F)C(F)(F)C(F)(F)C(F)(F)C(F)(F)F
inactive: [1] | [3] | [4] | [5] | [6] | [7]

OC(O)C(F)(F)C(F)(F)F
inactive: [1] | [3] | [4] | [5] | [6] | [7]

CCN(CC)c1ccc(N=Nc2ccccc2)cc1
inactive: [5]
active: [6] 20 µM | [7] 5.14 µM

O=C=Nc1cccc2c(N=C=O)cccc12
inactive: [5] | [6] | [7]

OCC(O)CC(F)(F)C(F)(F)C(F)(F)C(F)(F)C(F)(F)C(F)(F)C(F)(F)C(F)(F)F (stereo unspecified)
inactive: [1] | [3] | [4] | [5] | [6] | [7]

O=C(c1ccccc1)c1ccc(O)cc1O
inactive: [5] | [6] | [7]

CCN(CC)c1ccc2c(c1)Oc1cc(N(CC)CC)ccc1C21OC(=O)c2ccccc21
inactive: [10] | [5] | [6] | [7]

Cc1ccc(O)c(-n2nc3ccccc3n2)c1
inactive: [5] | [6] | [7]

Cc1ccc(S(=O)(=O)C(I)I)cc1
active: [5] 5.2 µM | [6] 8.6 µM | [7] 11.2 µM

CC1=CC2C3C=CC(C3)C2C1C (stereo unspecified)
inactive: [5] | [6] | [7]

Cc1cnccn1
inactive: [5] | [6] | [7]

CCOC(C=C(C)CCC=C(C)C)OCC
active: [5] 0.016 µM | [6] 30.4 µM | [7] 31.3 µM

Cc1cc(O)c(C(C)(C)C)cc1C(C)(C)C
active: [5] 5.16 µM | [6] 5.29 µM | [7] 9.48 µM

CCOC(=O)CC(=O)C(F)(F)C(F)(F)F
inactive: [1] | [3] | [4] | [5] | [6] | [7]

CCN(CC)c1ccc(C=O)c(O)c1
inactive: [10] | [5] | [6] | [7]

OCCCCC(F)(F)C(F)(F)C(F)(F)C(F)(F)F
inactive: [1] | [3] | [4] | [5] | [6] | [7]

Brc1nc2ccccc2s1
inactive: [10] | [5] | [6] | [7]

CCN(CC)c1ccc(C=O)cc1
inactive: [5] | [6] | [7]

NS(=O)(=O)C(F)(F)C(F)(F)C(F)(F)C(F)(F)C(F)(F)C(F)(F)F
inactive: [1] | [3] | [4] | [5] | [7]
active: [6] 13.4 µM and 30 µM

CC(C)CCCC(C)CCO (stereo unspecified)
active: [6] 34.5 µM | [7] 33.7 µM
inactive: [10] | [5]

NC(O)(C(F)(F)F)C(F)(F)F
inactive: [1] | [3] | [4] | [5] | [6] | [7]

Cc1cc(C)c(O)c(C(C)(C)C)c1
active: [5] 35.4 µM | [6] 35.9 µM
inactive: [7]

O=C(O)CCC(F)(F)C(F)(F)C(F)(F)C(F)(F)C(F)(F)C(F)(F)C(F)(F)F
inactive: [1] | [3] | [4] | [5] | [6] | [7]

CC(C)(C)c1cc(CCC(=O)NCCCCCCNC(=O)CCc2cc(C(C)(C)C)c(O)c(C(C)(C)C)c2)cc(C(C)(C)C)c1O
inactive: [10] | [5] | [6] | [7]
